Assay outcomes from PubChem BioAssay.
Only some compounds are listed: those with a hit (about 19% of all), similar ones and a draw of the others.
HT1080NT lethal = kills 2HG-producing HT-1080-NT fibrosarcoma cells; HT-1080-NT fibrosarcoma viability, CellTiter-Glo ATP luminescence, 48 h; Potency, µM (top dose mostly 46.1 µM), usual class: cytotoxic; 360,000 tested, 1.6% active; AID 686970;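 further: NT is the 2HG producing partner of a matched IDH1 knockdown line; nearly all actives have a fitted effect of over 55% in size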
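HT-1080-NT fibrosarcoma cells (2HG-overproducing), 750 cells/well in RPMI with 5% FBS, dosed after 2 h and incubated 48 h at 37C. CellTiter-Glo luminescence normalized to DMSO and no-cell wells; concentration-response curves fitted and classed.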
HT1080 IDH1KD tx = toxicity to HT-1080 IDH1 knockdown cells (counter line); HT-1080 IDH1 knockdown viability, ATP luminescence, 48 h; Potency, µM (titrated, usually from 46.1 µM), actives largely listed as cytotoxic; 360,000 tested, 2% active; AID 686971
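Using the IDH1-knockdown HT-1080 line run in the same batch and compound series as the NT line, viability after 48 h at 37 °C was determined by CellTiter-Glo luminescence and expressed as % activity.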
DT40 TDP1 no CPT = qHTS for Inhibitors of human tyrosyl-DNA phosphodiesterase 1 (TDP1): qHTS in cells in absence of CPT; DT40 Tdp1-/- hTDP1 cells, no CPT, ATP luminescence, 48 h; 420,000 tested, 15% active; Potency, µM (titrated, usually from 46.2 µM), actives largely listed as inhibitors; AID 686978, 2013; further: nearly all actives have a fitted effect of over 55% in size
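Compound effects on proliferation are scored in DT40 Tdp1-/-;hTDP1 cells in the absence of CPT. ATP levels (CellTiter-Glo luminescence) are recorded after a ≥48 hr, 37 °C incubation.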
DT40 TDP1 CPT = DT40-hTDP1 cell growth loss with CPT | chicken DT40 Tdp1-/-;hTDP1 cells + 20 nM CPT, ATP luminescence, 48 h | Potency, µM (top dose mostly 46.2 µM), most hits filed as inhibitors | 420,000 tested, 12% active | AID 686979; further: nearly all actives have a fitted effect of over 55% in size
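Cell growth measured by CellTiter-Glo luminescence after a minimum 48 h, 37 C compound exposure with 20 nM CPT in Tdp1-knockout DT40 cells stably expressing hTDP1, seeded 400/well; qHTS titration format.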
KB-3-1 tox = KB-3-1 parental cell cytotoxicity | KB-3-1 viability, CellTiter-Glo ATP luminescence, 72 h | Potency, µM (series often up to 46.1 µM), hits mostly cytotoxic | 400,000 tested, 1.4% active | AID 1347075; further: nearly all actives have a fitted effect of over 60% in size
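Cells are dispensed, compounds pinned in, plates held at 37 °C for 72 h, then CellTiter-Glo is added and luminescence read after 10 minutes. Cell line: parental KB-3-1 in phenol-red-free DMEM, 10% FBS.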
KB-V1 MDR tox = kills drug-selected multidrug resistant KB-V1 cells; KB-V1 MDR cells viability, CellTiter-Glo, 72 h; Potency, µM (doses to about 46.1 µM), hits mostly cytotoxic; 400,000 tested, 3.4% active; further: nearly all actives have a fitted effect of over 60% in size
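Potencies derive from concentration-effect curves fitted to normalized luminescence (CellTiter-Glo) of KB-V1 cells treated for 72 h at 37 degrees C in phenol-red-free DMEM containing 10% FBS.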
A number is an active result; n = inactive; u = inconclusive; x = no result shown. The call rests on the fitted dose curve; in most records, active means well fitted curve in the direction sought with a large enough effect; inconclusive means small, poorly fitted or top-dose-only effect, or another doubt; inactive means no such curve, though single readings can be large; an effect the other way counts as inactive or inconclusive.

SMILES	HT1080NT lethal	HT1080 IDH1KD tx	DT40 TDP1 no CPT	DT40 TDP1 CPT	KB-3-1 tox	KB-V1 MDR tox
CN(c1ccccc1)S(=O)(=O)c1cccc(C(=O)NCC(=O)Nc2ccc(F)c(F)c2F)c1	n	n	16µM	u	n	n
O=C(NC1(C(=O)NC2CCCCC2)CCCCC1)c1ccccn1	n	n	n	n	n	n
CC(C)OC(=O)c1cccc(C(=O)Nc2cccc(NC(=O)c3cccc(C(=O)OC(C)C)n3)n2)n1	n	n	2.1µM	u	n	u
OC[C@@H]1CN(Cc2ccccc2)C[C@H](n2cnc3c(NCc4ccncc4)ncnc32)O1	n	n	n	n	n	n
COc1ccc2nc(-c3cccc(N)c3)[nH]c2c1	n	n	23.1µM	u	n	n
COc1ccc(CCC(=O)NCc2nc3cccnc3n2Cc2ccc(C)cc2)cc1	x	x	23µM	u	x	x
COc1ccc(N(Cc2cccs2)C(=O)COc2cccc(Cl)c2)cc1	x	x	u	u	n	n
CN1CCN(c2ccc(CNC(=O)C3(C)Cc4c(-c5ccc(C(N)=O)cc5)ccnc4O3)cc2)CC1 (stereo not drawn)	n	n	n	n	n	n
COc1ncc(-c2ccc(N3C(c4ccsc4)=Cc4ccc(F)cc4C3CC(=O)c3ccco3)cc2)cn1 (stereo not drawn)	n	n	u	u	n	n
Cc1cccc(C)c1NC(=O)C(c1ccccc1OC(F)(F)F)N1CCN(C/C=C/c2ccccc2)CC1 (stereo not drawn)	u	u	14.6µM	16.4µM	n	n
CN(Cc1ccc(C#CCCO)cc1)CC1CCCN(CCc2ccc(Cl)cc2)C1 (stereo not drawn)	26µM	u	15µM	18µM	n	n
C/C(=N\NC(=O)c1ccc(Cl)cc1)c1ccc(Br)s1	n	n	10µM	12µM	u	n
CCCCNS(=O)(=O)c1ccc2nc(SCC(=O)Nc3sccc3C#N)[nH]c2c1	u	21µM	u	23µM	u	n
CCOc1ccccc1C(=O)NCc1nc2cccnc2n1Cc1ccc(C)cc1	x	x	16µM	18µM	x	x
CCc1ccccc1NC(=O)c1cc(S(=O)(=O)NC2CCCC2)ccc1F	x	x	20.6µM	u	n	n
CC(C)CNc1ncnc2c1sc1nc(N3CCOCC3)c3c(c12)CC(C)(C)OC3	n	n	10µM	u	n	n
Cc1nn(-c2ccccc2)c2c1cc1c(=O)[nH]c(=O)nc-1n2-c1cccc(Cl)c1	x	x	n	n	n	n
Cc1cccc(NC(=O)CN(C)S(=O)(=O)c2ccc(Cl)cc2)n1	n	n	n	n	n	16µM
Cc1ccc(NC(=O)c2oc3ccccc3c2C)nc1	n	n	n	u	n	n
CCN(CCCNC(=O)CNC(=O)c1nn(-c2ccc(OC)cc2)c(=O)c2ccccc12)c1cccc(C)c1	n	n	u	u	n	n
Cc1cn([C@H]2C[C@H](N=[N+]=[N-])[C@@H](CO)O2)c(=O)[nH]c1=O	n	n	7.5µM	21µM	n	n
Nc1c(N=O)c(=O)[nH]c(=O)n1-c1ccccc1	n	n	n	n	n	n
Cc1c(C)c2c(c(C)c1OC(=O)CCC(=O)O)CC[C@@](C)(CCC[C@H](C)CCC[C@H](C)CCCC(C)C)O2	x	x	u	n	x	x
Cc1cc(C)n(CC(=O)N/N=C/c2ccc([N+](=O)[O-])s2)n1	u	u	u	23.1µM	u	u
O=C1CC2(CCN(C(=O)c3ccc(F)c(F)c3)CC2)Oc2ccccc21	n	n	u	29µM	n	n
SMILES	HT1080NT lethal	HT1080 IDH1KD tx	DT40 TDP1 no CPT	DT40 TDP1 CPT	KB-3-1 tox	KB-V1 MDR tox
COCCn1c(CCC(=O)Nc2ccc(OC)c(OC)c2)nc2cccnc21	x	x	n	n	n	n
CCCCCn1c(=N)c(S(=O)(=O)c2ccccc2)cc2c(=O)n3cccc(C)c3nc21	x	x	x	x	n	n
O=C(Nc1ccc(-c2nc3ncccc3o2)cc1)c1ccc([N+](=O)[O-])o1	u	u	3.7µM	8.2µM	u	n
CCc1nc2ccc(C(=O)Nc3ccc(NC(C)=O)cc3)cn2c1N(C)CCCc1ccccc1	n	n	u	u	n	n
CCOC(=O)c1ccc(-n2c(CN(CC)CC)nc3ccc([N+](=O)[O-])cc3c2=O)cc1	n	n	u	18µM	n	n
CC(C)Cn1c(N)c(C(=O)COC(=O)c2ccc(O)cc2)c(=O)n(C)c1=O	n	n	u	n	u	u
CC(=O)c1ccc(NS(=O)(=O)c2ccc(C)cc2)cc1	n	n	n	n	n	n
